In the antibiotic and cytotoxicity screens of Wong et al. (2023):
The whole screen tested about 39,000 compounds, of which about 1,500 (3.8%) were called active. The list comes from a sample in which actives are over-represented; it also holds similar structures and randomly drawn compounds.

system: HSkMC (human skeletal muscle cells); test: cytotoxicity call (relative viability < 0.9); details: 10 µM

Row | Structure (SMILES) | cytotoxicity call
1 | C[C@@H]1CN([C@@H](C)CO)C(=O)Cc2cc(NC(=O)Cc3cn(C)c4ccccc34)ccc2O[C@H]1CN(C)Cc1ccc(Cl)c(Cl)c1 | inactive
2 | C[C@@H]1CN([C@@H](C)CO)C(=O)c2cccc(NC(=O)Nc3ccccc3)c2O[C@@H]1CN(C)Cc1ccc(C(F)(F)F)cc1 | inactive
3 | C[C@H]1CN([C@@H](C)CO)C(=O)c2cccc(NC(=O)NC3CCCCC3)c2O[C@H]1CN(C)C(=O)Nc1ccc(C(F)(F)F)cc1 | active
4 | CN1CCN(C(=O)[C@H]2C[C@H]3CN(c4ncc(F)cn4)C[C@@H]3N2C)CC1 | inactive
5 | C[C@H]1CCCCO[C@@H](CN(C)C(=O)Nc2ccc(F)cc2)[C@@H](C)CN([C@@H](C)CO)C(=O)c2cc(NS(=O)(=O)c3cccs3)ccc2O1 | inactive
6 | Cn1cnc(CCNC(=O)C[C@@H]2CC[C@H]3[C@@H](COC[C@@H](O)CN3C(=O)Nc3ccc(Cl)cc3)O2)c1 | inactive
7 | C[C@@H]1CCCCO[C@@H](CN(C)Cc2ccc(C(F)(F)F)cc2)[C@H](C)CN([C@@H](C)CO)C(=O)c2cc(NC(=O)Nc3ccc(F)cc3)ccc2O1 | inactive
8 | COc1ccc(NC(=O)Nc2cccc3c2O[C@H](CN(C)Cc2ccc(C(F)(F)F)cc2)[C@@H](C)CN([C@@H](C)CO)C3=O)cc1 | inactive
9 | CC(C)C#Cc1cnc2c(c1)C(=O)N([C@H](C)CO)C[C@H](C)[C@H](CN(C)S(=O)(=O)c1cn(C)cn1)O2 | inactive
10 | CC(=O)NC[C@H]1CN(c2ccc(N3CCN(C(=O)CO)CC3)c(F)c2)C(=O)O1 | inactive
11 | Cc1ccc(S(=O)(=O)Nc2ccc3c(c2)CC(=O)N([C@@H](C)CO)C[C@H](C)[C@H](CN(C)Cc2ccc(Cl)c(Cl)c2)O3)cc1 | active
12 | CC1=C(C)C(=O)C(C(CCCCCC(=O)O)c2ccccc2)=C(C)C1=O (stereo not drawn) | inactive
13 | CO[C@H](CN(C)S(=O)(=O)c1ccc(C)cc1)[C@H](C)CN([C@@H](C)CO)S(=O)(=O)c1cccc(Cl)c1 | inactive
14 | CC1(C)CN(C(=O)Cn2nccn2)C[C@]1(C)O | inactive
15 | C[C@@H]1CCCCO[C@@H](CN(C)Cc2ccc(Cl)c(Cl)c2)[C@H](C)CN([C@H](C)CO)C(=O)c2cc(NC(=O)c3ccccc3)ccc2O1 | active
16 | COc1ccc(CN(C)C[C@H]2Oc3c(NS(C)(=O)=O)cccc3C(=O)N([C@H](C)CO)C[C@H]2C)cc1 | inactive
17 | COc1ccc2c3c([nH]c2c1)[C@@H](CO)N(C[C@]13CN(Cc2cc(on2)-c2ccccc2)C1)C(=O)Nc1ccc(cc1)F | inactive

Row | Structure (SMILES) | cytotoxicity call
18 | CO[C@H](CN(C)C(=O)c1ccc2c(c1)OCO2)[C@@H](C)CN([C@H](C)CO)S(=O)(=O)c1ccc(C)cc1 | inactive
19 | COCCNC(=O)C[C@@H]1CC[C@H]2[C@@H](COc3ccc(NS(=O)(=O)c4ccc(Cl)cc4)cc3C(=O)N2C)O1 | inactive
20 | Cn1c(-c2ccccc2)c[nH]c1=S | inactive
21 | C[C@H](CO)N1C[C@H](C)[C@H](CN(C)C(=O)NC2CCCCC2)Oc2ccc(NC(=O)C3CC3)cc2CC1=O | inactive
22 | C[C@@H]1CCCCO[C@@H](CN(C)Cc2ccncc2)[C@H](C)CN([C@H](C)CO)C(=O)c2cc(NC(=O)Cc3ccccc3)ccc2O1 | inactive
23 | O=C(N[C@H]1C=C[C@H](CC(=O)N2CCOCC2)O[C@H]1CO)c1ccc2c(c1)OCO2 | inactive
24 | COC(=O)C1(C)CCCC2(C)c3ccc(C(C)C)cc3C(=O)CC12 (stereo not drawn) | inactive
25 | COc1ccc(NC(=O)Nc2cccc3c2O[C@@H](CN(C)Cc2ccc(Cl)c(Cl)c2)[C@@H](C)CN([C@H](C)CO)C3=O)cc1 | inactive
26 | COCC#Cc1cnc2c(c1)C(=O)N([C@@H](C)CO)C[C@@H](C)[C@@H](CN(C)C(=O)CN1CCOCC1)O2 | inactive
27 | C[C@@H]1CCCCO[C@@H](CN(C)C(=O)NC2CCCCC2)[C@@H](C)CN([C@H](C)CO)C(=O)c2cc(NC(=O)Nc3ccc(C(F)(F)F)cc3)ccc2O1 | active
28 | Cc1noc(C)c1S(=O)(=O)Nc1ccc2c(c1)C(=O)N([C@@H](C)CO)C[C@@H](C)[C@H](CN(C)C(=O)NC(C)C)O2 | inactive
29 | CCOC(=O)CCCCCCCCCCCC[C@@H]1C=CCC1 | inactive
30 | Cc1noc(C)c1S(=O)(=O)N(C)C[C@H]1Oc2ccc(NC(=O)Cn3cnnn3)cc2CC(=O)N([C@@H](C)CO)C[C@@H]1C | inactive
31 | OCc1ccc2c(c1)OCCO2 | inactive
32 | COc1cccc(CN2C[C@@H](C)[C@H](OC)CN(C)C(=O)c3cc(NS(=O)(=O)c4cn(C)cn4)ccc3OC[C@H]2C)c1 | inactive
33 | C[C@@H]1CN([C@@H](C)CO)C(=O)c2cc(NC(=O)CCC(F)(F)F)ccc2O[C@H]1CN(C)C(=O)Nc1cccc2ccccc12 | inactive
34 | COc1cc(C=CC(=O)N2CCC=CC2=O)cc(OC)c1OC | active
